# Rows were chosen to be rich in hits. Some 8.7% of all compounds tested hit in one or more screens of this group.
# AMA1 RON2 block: qHTS for Inhibitors of AMA1-RON; Towards Development of Antimalarial Drug Lead: Primary Screen | AID 720542, 2013 | AlphaScreen AMA1-biotinylated RON2 peptide binding | Plasmodium falciparum AMA1 (3D7) - RON2 peptide interaction | Potency, µM (doses to about 58.2 µM), inactives show at the highest dose activity change, negative = inhibition, actives largely listed as inhibitors | 360,000 tested, 0.2% active;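 further: 0% = vehicle wells and -100% = peptide control; nearly all actives have a fitted effect of over 45% in size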
#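 AMA1 (3D7) with his tag at 25 nM final met compounds first, then biotinylated RON2 peptide at 25 nM; detection used donor plus acceptor beads, 10 µg/mL apiece, read by AlphaScreen after 30 min at room temperature.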
# Pf growth 96h: Primary qHTS for delayed death inhibitors of the malarial parasite plastid, 96 hour incubation; P. falciparum luciferase reporter growth, 96 h; Potency, µM (highest dose often 28.7 µM), for inactives: at the top dose activity change, negative = inhibition, hits mostly inhibitors; 320,000 tested, 6.9% active
#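 Two-generation exposure (96 h) targets delayed-death phenotype. Reporter parasites carrying integrated firefly luciferase, in red cells at 2% hematocrit and 0.05% parasitemia final, kept at 37 C, 5% CO2; luminescence loss indicates inhibition.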
# Pf growth 48h: Primary qHTS for delayed death inhibitors of the malarial parasite plastid, 48 hour incubation; 310,000 tested, 5.9% active; Potency, µM (top dose mostly 28.7 µM), for inactives: at the highest dose activity change, negative = inhibition, usual class: inhibitors; P. falciparum luciferase growth in erythrocytes, 48 h; AID 504832, 2011
#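 Luciferase-expressing P. falciparum in infected erythrocytes (2% hematocrit, 0.1% parasitemia final) in RPMI 1640/0.5% Albumax were exposed to compound for 48 hours at 37 C, 5% CO2; growth read as luminescence.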
# VACV Venus inh: qHTS for Stage-Specific Inhibitors of Vaccinia Orthopoxvirus: Venus Reporter Primary qHTS | Vaccinia virus Venus reporter expression, fluorescence | Potency, µM (titrated, usually from 36.5 µM), inactives show at the top dose activity change, negative = inhibition, most hits filed as inhibitors | 330,000 tested, 0.46% active; calls by dose curve; tested in A549 cells; further: nearly all actives have a fitted effect of over 30% in size
# Vaccinia mCherry: qHTS for Stage-Specific Inhibitors of Vaccinia Orthopoxvirus: mCherry Reporter Primary qHTS. AID 720579, 2013. Potency, µM (highest dose often 36.5 µM), for inactives: at the highest dose activity change, negative = inhibition, usual class: inhibitors. Vaccinia virus mCherry reporter infection, fluorescence. 310,000 tested, 0.63% active; calls by dose curve; tested in A549 cells; further: nearly all actives have a fitted effect of over 35% in size
# Active calls of the source: *; i = inactive; ? = inconclusive; · = no result shown; [ ] = another dose, or the depositor's remark. Unless noted, the call rests on the fitted dose curve; in most records, active means well fitted curve in the direction sought with a large enough effect; inconclusive means small, poorly fitted or top-dose-only effect, or another doubt; inactive means no such curve, though single readings can be large; an effect the other way counts as inactive or inconclusive. Unless noted, on the % scale 0 is the no-effect control and ±100 the full control effect; potency means the concentration at half of the fitted maximal effect.
SMILES,AMA1 RON2 block,Pf growth 96h,Pf growth 48h,VACV Venus inh,Vaccinia mCherry
Fc1cccc(NC(=S)NCCCN2CCOCC2)c1,2%,131%,6%,-18%,·
CSc1c(CC(=O)Nc2ccccc2)n(Cc2ccccc2)c2ccccc12,4%,?,12µM*,-13%,i
CCN(CC)c1ccc(NC(=O)CN2C(=O)c3cccnc3Oc3ccccc32)c(C)c1,·,·,·,-4%,-9%
C/C=C(\C)C(=O)NCCN1C2=NC[C@H](C)N2C[C@@H]1Cc1ccc(OC)cc1,-5%,63%,46%,-2%,i
Cc1ccsc1/C=N/NC(=O)c1nnn(-c2nonc2N)c1-c1ccc2c(c1)OCO2,9%,0.13µM*,3.3µM*,-4%,i
CC(C)(C)c1ccc(Oc2ccc(NC(=O)CCC(=O)OCC(=O)c3ccccc3)cc2)cc1,·,·,·,-7%,-15%
Cc1ccc(OC(=O)C2c3ccccc3Oc3ccccc32)cc1C,24%,5.2µM*,-12%,·,·
O=C(c1c(F)cccc1F)N(C1CCCCC1)C1CCCCC1,1%,-15%,10µM*,·,·
CC(=O)c1ccc(NC(=O)c2ccc([N+](=O)[O-])o2)cc1,9%,3%,-11%,·,·
CCOC(=O)C1(Cc2cccc(F)c2)CCN(Cc2cnc(C)s2)CC1,-10%,2.3µM*,?,-11%,-18%
COc1cccc(C2(O)CC(C(F)(F)F)=NN2C(=O)c2ccccn2)c1 (stereo not given),90%,0.52µM*,43%,-16%,-20%
Cc1cccc(N(C(=O)c2snc(C(N)=O)c2N)C(C(=O)NCC2CCCO2)c2ccc(N(C)C)cc2)c1C (stereo not given),1%,7.4µM*,?,-13%,-15%
O=C(c1cnn2c1NC(c1ccc(Br)cc1)CC2C(F)(F)F)N1CCN(C23CC4CC(CC(C4)C2)C3)CC1 (stereo not given),0%,8.3µM*,3.7µM*,·,·
COC1=C(C)C(=O)C2=C(C1=O)C1C3CC4=C(C(=O)C(OC)=C(C)C4=O)C(CNC(=O)C(C)=O)N3C(C#N)C(C2)N1C (stereo not given),-2%,·,·,1µM*,?
C/C(=N\NC(=O)C12CCC(C)(C(=O)O1)C2(C)C)c1ccccc1O (stereo not given),147%,?,?,-24%,?
O=C1CCCC(=O)N1c1ccc(F)cc1,2%,43%,-9%,8%,-4%
CCOc1cc(-c2ccc(OC(=O)c3ccc(C)cc3)c(OC)c2)cc(=O)c2c(C)oc(C)c12,·,·,·,7%,-5%
O=C(COc1ccccc1C(=O)Nc1ccccc1)Nc1ccccc1Cl,·,·,·,-22%,-17%
Nc1ncnc2c1ncn2[C@@H]1O[C@H](C(=O)NC2CC2)[C@@H](O)[C@H]1O,·,·,·,-2%,-12%
CCN1CCCC1CN(Cc1cc2ccc(C)cc2[nH]c1=O)C(=S)Nc1ccc(OC)cc1 (stereo not given),-8%,23%,18%,-25%,-27%
CCOCCCNS(=O)(=O)c1ccc(NC(=O)N2c3ccccc3Sc3ccccc32)cc1,-24%,12µM*,?,·,·
O=C(CCn1cccc1)NC1CCCc2ccccc21 (stereo not given),-9%,6.6µM*,6%,-19%,-27%
CCN(CC)CCC(c1ccc(N(C)C)cc1)c1c(O)cc(OC)cc1OC (stereo not given),?,1.5µM*,1.2µM*,-7%,?
